Inconclusive results are not listed. Where a call stands in place of a potency, no number is given. Calls of active or inactive are those of the source. Calls come from the whole dose curve; as a rule, active = well fitted inhibition curve with a large enough effect; inconclusive = small, poorly fitted or top-dose-only effect; inactive = flat fitted curve, though single readings scatter.
Assays:
[1] = target: Glutathione peroxidase 1 (Homo sapiens) (UniProt P07203); assay: Primary qHTS Assay for Inhibitors of Recombinant Selenoprotein Glutathione Peroxidase 1 (GPX1) (AID 1845191); conditions: recombinant GPX1, GR-coupled NADPH fluorescence, 15 min; series mostly up to 48.8 µM; note: potency is the fitted concentration of half-maximal effect
Method in brief: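 GPX1 10 nM, GR 100 nM, GSH 1 mM, NADPH 0.5 mM, CHP 0.5 mM (final). 30-min cpd preincubation, RT. Ex340/Em450 read t=0, t=15 min.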

[2] = target: Phospholipid hydroperoxide glutathione peroxidase GPX4 (Homo sapiens) (UniProt P36969); assay: Primary qHTS Assay for Inhibitors of Recombinant Selenoprotein Glutathione Peroxidase 4 (GPX4) (AID 1845192); conditions: recombinant GPX4, GR-coupled NADPH fluorescence, 15 min; series mostly up to 50 µM
Method in brief: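 qHTS, GR-coupled: GPX4 200 nM + cpd 30 min RT → GSH 1 mM, NADPH 0.5 mM, GR 100 nM → CHP 0.5 mM start; fluor 340/450 at t0 and t15 min; no-enzyme wells as control.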
Note: nearly all actives have a fitted effect of over 65% in size.

Chain of Glutathione peroxidase 1 (Homo sapiens) (P07203 whole entry, looked up): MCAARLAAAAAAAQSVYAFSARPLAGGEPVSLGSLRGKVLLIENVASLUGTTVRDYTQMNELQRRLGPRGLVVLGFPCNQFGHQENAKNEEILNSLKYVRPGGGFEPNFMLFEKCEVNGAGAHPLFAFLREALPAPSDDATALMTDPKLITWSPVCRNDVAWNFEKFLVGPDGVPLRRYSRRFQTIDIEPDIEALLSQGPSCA
Chain of Phospholipid hydroperoxide glutathione peroxidase GPX4 (Homo sapiens) (P36969 whole entry, looked up): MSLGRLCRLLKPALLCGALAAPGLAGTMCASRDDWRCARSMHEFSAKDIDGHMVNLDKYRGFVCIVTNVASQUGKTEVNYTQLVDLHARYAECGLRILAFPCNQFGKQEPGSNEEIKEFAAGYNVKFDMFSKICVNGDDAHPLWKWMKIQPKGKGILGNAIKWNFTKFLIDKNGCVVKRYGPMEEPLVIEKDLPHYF

Compound	Potency [1]	Potency [2]
Cc1cc2c(cc1Cl)N(C(=O)Nc1ccnc3ccccc13)CC2	inactive	inactive
O=C(O)C1=CCCNC1	inactive	inactive
CCCCCC(O)CCCC(=O)O (stereo unspecified)	inactive	inactive
COc1ccc(NC(=O)c2ccc(-c3ccc(-c4noc(C)n4)cc3C)cc2)cc1N1CCN(C)CC1	inactive	inactive
CN1CCc2cc(Cl)c(O)cc2[C@@H](c2ccccc2)C1	inactive	inactive
CC(C)Cn1c(=O)n(C)c(=O)c2[nH]cnc21	inactive	inactive
C=C(C)C1CC=C(C(=O)O)CC1 (stereo unspecified)	inactive	inactive
O=C(O)CCC(=O)N1CCCC1C(=O)O (stereo unspecified)	inactive	inactive
Nc1ncnc2c1nc(Sc1ccc(Cl)cc1)n2[C@H]1OC2COP(=O)(O)O[C@@H]2C1O (stereo partly specified)	inactive	inactive
NCCC1CCCC(CCN)N1 (stereo unspecified)	inactive	inactive
NC(N)=[N+]1CCc2ccccc2C1	inactive	inactive
O=C(O)C1CCNCC1	inactive	inactive
Cc1nc2n(c(=O)c1CCN1CCC(c3noc4cc(F)ccc34)CC1)CCCC2O (stereo unspecified)	inactive	inactive
Nc1nc2c(nc(Br)n2C2OC3COP(=O)(O)O[C@@H]3C2O)c(=O)[nH]1 (stereo partly specified)	inactive	inactive
Cc1nc(N=Nc2ccc(S(=O)(=O)O)cc2S(=O)(=O)O)c(COP(=O)(O)O)c(C=O)c1O	inactive	inactive
CC(/C=C/c1cccc(Oc2ccc(F)cc2)c1)N(O)C(N)=O (stereo unspecified)	inactive	inactive
COc1ccccc1N1CCN(CCCNc2c(C)c(=O)n(C)c(=O)n2C)CC1	inactive	inactive
CCOC(=O)C12CC1/C(=N/O)c1ccccc1O2 (stereo unspecified)	inactive	inactive
C=C1C[C@@]23CC[C@H]4[C@@](C)(CCC[C@@]4(C)C(=O)O)[C@@H]2CC[C@]1(O)C3	inactive	inactive
CC1CNCCN1S(=O)(=O)c1cccc2cnccc12 (stereo unspecified)	inactive	inactive
Cn1c(=O)[nH]c2ncn(C)c2c1=O	inactive	inactive
CCN(CC)CCOC(=O)c1cc(Cl)c(N)cc1OC	inactive	inactive

Compound	Potency [1]	Potency [2]
O=C(O)[C@H]1NCCC[C@H]1C(=O)O	inactive	inactive
OC[C@H]1O[C@H](n2cnc3c(N[C@H]4CCC[C@@H]4O)ncnc32)[C@H](O)[C@@H]1O	inactive	inactive
COc1ccc2c(c1)CCC1C2CC[C@@]2(C)C1CC[C@@H]2NCCCCCCN1C(=O)C=CC1=O (stereo partly specified)	inactive	inactive
O=C(O)Cc1c[nH]c2ccc(O)cc12	inactive	inactive
COc1ccc(CCN(C)CCc2ccc(OC)c(OC)c2)cc1OC	inactive	inactive
CO/N=C(\C(=O)N[C@@H]1C(=O)N2C(C(=O)O)=C(CSc3nc(=O)c(O)nn3C)CSC12)c1csc(N)n1 (stereo partly specified)	25.1 µM (active)	–
CCCCCCCCCCCCCCCCCCOC[C@H](COP(=O)([O-])OCC[N+](C)(C)C)OC	inactive	inactive
CN1CCC2(CCN3CCc4c(oc5ccccc45)C3C2)N(C)C1=O (stereo unspecified)	inactive	–
NC(N)=N[C@@H](CCC(=O)O)C(=O)O	inactive	inactive
COc1cc2c(CCNC(C)=O)c[nH]c2cc1O	inactive	inactive
CCCn1c(=O)c(C)cn2nc(N)nc12	inactive	–
CN(C)S(=O)(=O)c1ccc2c(c1)/C(=C/c1cc3c([nH]1)CCCC3)C(=O)N2	inactive	inactive
N#Cc1cc([N+](=O)[O-])c2sc(C(N)=O)[n+]([O-])c2c1	inactive	inactive
CC(=O)SC1CC2=CC(=O)CC[C@]2(C)C2CC[C@@]3(C)C(CC[C@@]34CCC(=O)O4)C12 (stereo partly specified)	inactive	inactive
N=C(N)SCCc1cnc[nH]1	inactive	inactive
NCC(O)C1CCCCCCC1 (stereo unspecified)	inactive	inactive
CCCOC(=O)c1c(-c2ccccc2)nc(CC)c(C(=O)SCC)c1CCC	inactive	inactive
N#C/C(=C\c1ccc(O)c(O)c1)C(=O)NCCCNC(=O)/C(C#N)=C/c1ccc(O)c(O)c1	inactive	inactive
COCc1nc2c([nH]1)c(=O)n(C)c(=O)n2CC(C)C	inactive	inactive
CC(C)(C)NCC(O)COc1cccc2[nH]c(=O)[nH]c12 (stereo unspecified)	inactive	inactive
NCCS(=O)O	inactive	inactive
NC(=O)CC[C@H](N)C(=O)O	inactive	inactive

Compound	Potency [1]	Potency [2]
Nc1nc2c(cnn2CCc2ccccc2)c2nc(-c3ccco3)nn12	inactive	inactive
N[C@H](C(=O)O)[C@H](O)C(=O)O	inactive	inactive
N=C(N)c1ccc(N)cc1	inactive	inactive
c1ccc(C(NCc2cccnc2)(c2ccccc2)c2ccccc2)cc1	inactive	inactive
O=C(O)C1=CCCN(CCON=C(c2ccccc2)c2ccccc2)C1	inactive	inactive
COc1cc(CNC(=O)CCCCCCC(C)C)ccc1O	inactive	inactive
COc1ccc(C(=O)NCc2cccnc2)cc1C(=O)NCc1cccnc1	inactive	inactive
CNC(=O)c1cc2c(cn1)[nH]c1ccccc12	inactive	inactive
C=CCN1CCc2c(cc(O)c(O)c2Cl)C(c2ccccc2)C1 (stereo unspecified)	inactive	inactive
COc1cc(C(O)CO)ccc1O (stereo unspecified)	inactive	inactive
O=C(O)c1cccnc1C(=O)O	inactive	inactive
Nc1ccc(-c2nc3ccc(-c4nc5ccc(N)cc5[nH]4)cc3[nH]2)cc1	inactive	inactive
CC(N)=O	inactive	inactive
CC(C)NC[C@H](O)COc1ccc(CC(N)=O)cc1	inactive	inactive
[Li+]	inactive	inactive
CC(=O)NNC(=O)N1Cc2ccccc2Oc2ccc(Cl)cc21	inactive	inactive
O=C1OC(=O)C2C3CCC(O3)C12 (stereo unspecified)	inactive	inactive
S=C(S)N1CCCC1	inactive	inactive
CC1=C(/C=C/C(C)=C/C=C/C(C)=C\C(=O)O)C(C)(C)CCC1	inactive	inactive
Oc1cc2c(cc1O)C(c1ccccc1)CNCC2 (stereo unspecified)	inactive	inactive
N=S(=O)(O)Cc1noc2ccccc12	inactive	inactive
O=c1cc(-c2ccccc2)[nH]c2nc(Cl)ccc12	inactive	inactive

Compound	Potency [1]	Potency [2]
COc1ccc(CCn2nnnc2C2(c3ccc(C)cc3)CC2)cc1	inactive	inactive
CCCCCCCCCCC/C=C\C(C)(C)/C=C\CCCC(=O)O	inactive	inactive
Cc1nc(N=Nc2ccc(C(=O)O)cc2)c(COP(=O)(O)O)c(C=O)c1O	inactive	inactive
C=CCn1c(=O)c2c(nc(-c3ccc(S(=O)(=O)O)cc3)n2C)n(C)c1=O	inactive	inactive
Cn1cc(C(F)(F)F)nc1-c1ccc(OCC(O)CNCCOc2ccc(O)c(C(N)=O)c2)cc1 (stereo unspecified)	inactive	inactive
CN(C)CCC(c1ccc(Br)cc1)c1ccccn1 (stereo unspecified)	inactive	inactive
CC(=O)/C(C)=N/O	inactive	inactive
CCCCCCC/C=C\CCCCCCCCC(=O)O	inactive	inactive
Clc1nccc2c1ccc1ccccc12	inactive	inactive
CC(N)=NCCCC[C@@H](N)C(=O)O	inactive	inactive
C[C@](Cc1ccc(O)c(O)c1)(NN)C(=O)O	inactive	inactive
O=C(OCCN1CCOCC1)C1(c2ccccc2)CCCCC1	inactive	inactive
CC1CCN(CC[C@H]2CCCN2S(=O)(=O)c2cccc(O)c2)CC1	inactive	inactive
NCCCNCCCCNCCCN	inactive	inactive
CC[n+]1c(/C=C/C=C2/N(C)c3ccccc3C2(C)C)sc2ccccc21	inactive	inactive
N[C@H](C(=O)O)c1cc(O)cc(O)c1	inactive	inactive
c1ccc(CN2CCC3(CCCc4ccccc43)CC2)cc1	inactive	inactive
COc1cc(/C=C(\C#N)C(=O)c2ccc(O)c(O)c2)cc(I)c1O	inactive	inactive
O=C1Cc2c([nH]c3ccc(Br)cc23)-c2ccccc2N1	inactive	inactive
CCCCOC(=O)NS(=O)(=O)c1sc(CC(C)C)cc1-c1ccc(Cn2c(CC)nc3c(C)cc(C)nc32)cc1	inactive	inactive
Nc1ncnc2c1ncn2C1CCCO1 (stereo unspecified)	inactive	inactive
Fc1ccc(CN(C2=NCCN2)c2c(Cl)cccc2Cl)cc1	inactive	inactive

Compound	Potency [1]	Potency [2]
O=c1cc(-c2ccccc2F)[nH]c2cc3c(cc12)OCO3	inactive	inactive
OC[C@H]1NC[C@@H](O)[C@@H]1O	inactive	inactive
NCCNS(=O)(=O)c1cccc2c(Cl)cccc12	inactive	inactive
C=CC[C@H](N)C(=O)O	inactive	inactive
NS(=O)(=O)c1cccc2c1c([N+](=O)[O-])cc1nc(O)c(O)nc12	inactive	inactive
C=CC1(C)CC(=O)C2(O)C(C)(O1)C(OC(C)=O)C(O)C1C(C)(C)CCC(O)C12C (stereo unspecified)	inactive	inactive
Cc1ccc2c(c1)C(N1CCN(C)CC1)=Nc1cccnc1N2	inactive	inactive
c1ccc(C2CN3CCSC3=N2)cc1 (stereo unspecified)	inactive	inactive
N[C@@H](Cc1ccc(O)c(I)c1)C(=O)O	inactive	inactive
O=C(c1ccc2c(c1)OCCO2)N1CCCCC1	inactive	inactive
NCCCCN	inactive	inactive
COc1cc(C(O)C(=O)O)ccc1O (stereo unspecified)	inactive	inactive
O=C(O)c1cc(=O)cc(C(=O)O)[nH]1	inactive	inactive
CC(C)[C@@H]1CC[C@@H](C)C[C@@H]1P(=O)(c1ccccc1)c1ccccc1	inactive	inactive
O=C1NC(=O)c2cc(Nc3ccccc3)c(Nc3ccccc3)cc21	inactive	inactive
CC(=O)[C@H]1CCC2C3CC=C4C[C@@H](OS(=O)(=O)O)CC[C@]4(C)C3CC[C@@]21C (stereo partly specified)	inactive	inactive
N=C(N)SCCN	inactive	inactive
CC(C)C[C@H](NC(=O)[C@H](O)[C@H](N)Cc1ccccc1)C(=O)O	inactive	inactive
Cn1c(=O)c2c(nc(/C=C/c3cccc(Cl)c3)n2C)n(C)c1=O	inactive	inactive

— PubChem BioAssay (NCATS)
